Bioassay records deposited in PubChem BioAssay by National Center for Advancing Translational Sciences (NCATS).
Rows were chosen to be rich in hits. Some 19% of all compounds tested hit in one or more screens of this group.
IL-1B inflam inh – qHTS for Inhibitors of Inflammasome Signaling: IL-1-beta AlphaLISA Primary Screen | THP-1 LPS/ATP IL-1B secretion, AlphaLISA, 16 h; hits give low values | activity change, % at 57.5 µM | hit rate 4.7% among 360,000; in the data active = activity change below about -50%; inconclusive = mostly about -30% to -49%
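Secreted IL-1B measured by AlphaLISA bead assay after 16 h compound exposure of THP-1 cells; compounds (final up to 57.5 uM) added 1 h before LPS (250 ng/mL) and ATP (1.25 mM) stimulation; lower signal means less secretion.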
HT1080 IDH1KD tx – qHTS for induction of synthetic lethality in tumor cells producing 2HG: qHTS for the HT-1080-IDH1KD cell line | Potency, µM (top dose mostly 46.1 µM), without a hit: top-dose activity, negative = toxicity, usual class: cytotoxic | hit rate 2% among 360,000 | HT-1080 IDH1 knockdown viability, ATP luminescence, 48 h;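 note: potency is the fitted concentration of half-maximal effect; 0% = DMSO wells and -100% = cell-free medium wells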
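Using the IDH1-knockdown HT-1080 line run in the same batch and compound series as the NT line, viability after 48 h at 37 °C was determined by CellTiter-Glo luminescence and expressed as % activity.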
DT40 TDP1 CPT – qHTS for Inhibitors of human tyrosyl-DNA phosphodiesterase 1 (TDP1): qHTS in cells in presence of CPT. AID 686979, 2013. chicken DT40 Tdp1-/-;hTDP1 cells + 20 nM CPT, ATP luminescence, 48 h. Potency, µM (doses to about 46.2 µM), for inactives: at the highest dose activity change, negative = growth inhibition, most hits filed as inhibitors. hit rate 12% among 420,000; note: potency is the fitted concentration of half-maximal effect; nearly all actives have a fitted effect of over 55% in size
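Cell growth measured by CellTiter-Glo luminescence after a minimum 48 h, 37 C compound exposure with 20 nM CPT in Tdp1-knockout DT40 cells stably expressing hTDP1, seeded 400/well; qHTS titration format.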
HT1080-NT tox – qHTS for induction of synthetic lethality in tumor cells producing 2HG: qHTS for the HT-1080-NT fibrosarcoma cell line; HT-1080-NT fibrosarcoma viability, CellTiter-Glo ATP luminescence, 48 h; Potency, µM (top dose mostly 46.1 µM), for the others: at the top dose activity, negative = less viability, hits mostly cytotoxic; hit rate 1.6% among 360,000; AID 686970, 2013;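 note: NT is the 2HG producing partner of a matched IDH1 knockdown line; potency is the fitted concentration of half-maximal effect; 0% = DMSO-treated cells and -100% = media-only wells without cells; nearly all actives have a fitted effect of over 55% in size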
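HT-1080-NT; 750 cells/well; 5% FBS RPMI; 48 h compound, 37 degrees C; CellTiter-Glo luminescence; curve fitting and curve-class assignment.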
TDP1 cell noCPT – qHTS for Inhibitors of human tyrosyl-DNA phosphodiesterase 1 (TDP1): qHTS in cells in absence of CPT | DT40 Tdp1-/- hTDP1 cells, no CPT, ATP luminescence, 48 h | Potency, µM (series often up to 46.2 µM), for inactives: top-dose activity change, negative = growth inhibition, actives largely listed as inhibitors | hit rate 15% among 420,000 | AID 686978, 2013; note: potency is the fitted concentration of half-maximal effect; nearly all actives have a fitted effect of over 55% in size
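Camptothecin absent (DMSO only). Human TDP1-complemented DT40 knockout cells, 400 cells/well, 37 °C for minimum 48 hr; ATP measured via CellTiter-Glo, 30 min dark incubation, luminescence.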
* hit, by the source's call; [ ] = dose if it differs, or a comment. Unless noted, calls come from the whole dose curve; as a rule, active = well fitted curve in the direction sought with a large enough effect; inconclusive = small, poorly fitted or top-dose-only effect, or another doubt; inactive = no such curve, though single readings can be large; an effect the other way counts as inactive or inconclusive. Unless noted, % is set by controls: 0 for no effect and ±100 for the full control effect.

`Fc1ccc(NC(=S)Nc2cc(Cl)ccc2Cl)cc1` gave IL-1B inflam inh 18, HT1080 IDH1KD tx 6%, DT40 TDP1 CPT 5.8µM*, HT1080-NT tox 8% and TDP1 cell noCPT inconclusive.
For COCCCN1C(=O)C(CC(=O)NCCN2CCOCC2)CC(C(=O)N(C)C)=C1C (stereo not drawn) the results were IL-1B inflam inh -19, HT1080 IDH1KD tx 9%, DT40 TDP1 CPT 7%, HT1080-NT tox 16% and TDP1 cell noCPT -11%.
Cc1ccc(N(Cc2cccs2)C(=O)COc2cccc(C)c2)cc1 was read as DT40 TDP1 CPT inconclusive and TDP1 cell noCPT 23µM*.
CC1CCN(Cc2cc(=O)oc3ccc(C(C)C)cc23)CC1 was read as IL-1B inflam inh -4, HT1080 IDH1KD tx -2%, DT40 TDP1 CPT 26µM*, HT1080-NT tox -1% and TDP1 cell noCPT inconclusive.
`O=C(CSc1cn(CCNC(=O)c2ccccc2F)c2ccccc12)Nc1ccc(F)cc1` gave DT40 TDP1 CPT 23µM* and TDP1 cell noCPT 23µM*.
CCOC(=O)c1c(NC(=O)CN2C(=O)NC3(CCC(CC)CC3)C2=O)sc(C)c1-c1ccc(C)cc1 (stereo not drawn) was read as IL-1B inflam inh -3, HT1080 IDH1KD tx 21%, DT40 TDP1 CPT -12%, HT1080-NT tox 22% and TDP1 cell noCPT inconclusive.
`CC(OC(=O)Cn1nnc2ccccc21)C(=O)NC1CCCC1` (stereo not drawn) gave IL-1B inflam inh 18, HT1080 IDH1KD tx 6%, DT40 TDP1 CPT 16%, HT1080-NT tox 7% and TDP1 cell noCPT -4%.
`Cc1ccccc1NC(=O)C1CCCN(c2ncnc3onc(-c4ccc(F)cc4)c23)C1` (stereo not drawn) gave IL-1B inflam inh 6, HT1080 IDH1KD tx -13%, DT40 TDP1 CPT inconclusive, HT1080-NT tox 2% and TDP1 cell noCPT -30%.
CC1CC(=O)NN=C1c1ccc(NCCO)c([N+](=O)[O-])c1 (stereo not drawn) was read as IL-1B inflam inh 7, HT1080 IDH1KD tx -3%, DT40 TDP1 CPT -1%, HT1080-NT tox 10% and TDP1 cell noCPT 2%.
Screening CCCCn1nnnc1C(c1cc2ccccc2o1)N(CCN(C)C)Cc1ccccc1 (stereo not drawn) returned IL-1B inflam inh inconclusive, HT1080 IDH1KD tx 21µM*, DT40 TDP1 CPT 26µM*, HT1080-NT tox 18µM* and TDP1 cell noCPT 16µM*.
`C(=C\c1ccccc1)/CN1CCN(C(c2ccccc2)c2nnnn2C2CCCCC2)CC1` (stereo not drawn) gave IL-1B inflam inh -29, HT1080 IDH1KD tx 7%, DT40 TDP1 CPT inconclusive, HT1080-NT tox 21% and TDP1 cell noCPT 13µM*.
CCc1nn2c(=O)c(S(=O)(=O)Nc3ccccc3)c(C)nc2s1 was read as IL-1B inflam inh -5, HT1080 IDH1KD tx 11%, DT40 TDP1 CPT -10%, HT1080-NT tox 15% and TDP1 cell noCPT -21%.
COC(=O)N1CCC[C@@]2(CCN(c3ccccn3)C2)C1 was read as DT40 TDP1 CPT 2% and TDP1 cell noCPT -16%.
For O=C(NNC(=S)Nc1ccccc1C(F)(F)F)C1CC1 the results were IL-1B inflam inh -5, HT1080 IDH1KD tx 17%, DT40 TDP1 CPT 1%, HT1080-NT tox 13% and TDP1 cell noCPT -9%.
O=[N+]([O-])c1c(C(Cl)Cl)nn(-c2ccc(Cl)cc2)c1N1CCCCC1 was read as IL-1B inflam inh 0, HT1080 IDH1KD tx -7%, DT40 TDP1 CPT inconclusive, HT1080-NT tox -9% and TDP1 cell noCPT 16µM*.
CC(=O)c1c(C)[nH]c(C(=O)OCC(=O)Nc2cc(S(=O)(=O)N3CCCC3)ccc2Cl)c1C was read as IL-1B inflam inh 75, HT1080 IDH1KD tx -3%, DT40 TDP1 CPT inconclusive, HT1080-NT tox 3% and TDP1 cell noCPT 23µM*.
`COc1ccc(/C=N/NC(=O)c2[nH]c3ccc(Cl)cc3c2-c2ccccc2)c(C(=O)O)c1OC` gave IL-1B inflam inh 56, HT1080 IDH1KD tx inconclusive, DT40 TDP1 CPT -26%, HT1080-NT tox -25% and TDP1 cell noCPT inconclusive.
Screening COc1cccc(CNC(=O)CCc2c(C)nc3c(c2C)c(=O)n(C)c(=O)n3C)c1 returned DT40 TDP1 CPT 15% and TDP1 cell noCPT -22%.
For CCOC(=O)C1=C(C)N(c2ccc(OC)cc2)C(=O)/C1=C\c1ccc(O)c(OCC)c1 the results were IL-1B inflam inh 36, HT1080 IDH1KD tx -5%, DT40 TDP1 CPT 23µM*, HT1080-NT tox 0% and TDP1 cell noCPT inconclusive.
`Cc1c(C)c2cc3c(C)coc3cc2oc1=O` gave IL-1B inflam inh -51*, HT1080 IDH1KD tx 13%, DT40 TDP1 CPT 8%, HT1080-NT tox 2% and TDP1 cell noCPT 20%.
CCc1ccc(N2CC(C(=O)Nc3cccc(S(=O)(=O)N4CCCC4)c3)CC2=O)cc1 (stereo not drawn) was read as IL-1B inflam inh -9, HT1080 IDH1KD tx -15%, DT40 TDP1 CPT inconclusive, HT1080-NT tox -10% and TDP1 cell noCPT inconclusive.
`Cc1cc(C(=O)CN2C(=O)NC(C)(c3cc(F)ccc3F)C2=O)c(C)n1C1CC1` (stereo not drawn) gave IL-1B inflam inh -23, HT1080 IDH1KD tx -1%, DT40 TDP1 CPT inconclusive, HT1080-NT tox -3% and TDP1 cell noCPT 16µM*.
For Cc1nn(CC(=O)Nc2ccccn2)c(C)c1Br the results were IL-1B inflam inh 14, HT1080 IDH1KD tx 16%, DT40 TDP1 CPT 8.2µM*, HT1080-NT tox 5% and TDP1 cell noCPT inconclusive.
`N#CC(C(=O)NC1CC1)c1nc2ccccc2nc1N1CCCC1` (stereo not drawn) gave IL-1B inflam inh -14, HT1080 IDH1KD tx -3%, DT40 TDP1 CPT inconclusive, HT1080-NT tox -2% and TDP1 cell noCPT inconclusive.
`CCOC(=O)C1=CCN(S(=O)(=O)c2ccccc2C)C1c1ccc(C)cc1` (stereo not drawn) gave IL-1B inflam inh 16, HT1080 IDH1KD tx -1%, DT40 TDP1 CPT inconclusive, HT1080-NT tox -1% and TDP1 cell noCPT inconclusive.
`CCCCNC(=O)c1ccc2nc(CC)c(N(CC)CCOC)n2c1` gave IL-1B inflam inh -5, HT1080 IDH1KD tx 29%, DT40 TDP1 CPT 26µM*, HT1080-NT tox 14% and TDP1 cell noCPT 21µM*.
Cn1cc(S(=O)(=O)N2CCCCCC2)cc1C(=O)N1CCN(c2cccc(C(F)(F)F)c2)CC1 was read as DT40 TDP1 CPT 16µM* and TDP1 cell noCPT 23µM*.
CCOc1ccccc1CN1CCNC(=O)C1CC(=O)NCCCn1cccn1 (stereo not drawn) was read as IL-1B inflam inh -3, HT1080 IDH1KD tx 9%, DT40 TDP1 CPT -5%, HT1080-NT tox 5% and TDP1 cell noCPT 21%.
